About 8,800 targets were measured; listed, in parts, are those with a hit and a random draw of the rest. About 0.5% of all pairs of compound and target were hits. Values without a mark were called inactive.
Assays:
Assay in all cases: log2 fold change, soluble protein after heating vs DMSO (PISA); higher = thermal stabilisation; K562 lysate, 10 uM; active = over 0.2 and 3.5 SD of the protein, either way, in both replicates (recomputed)
ibrutinib = compound: C=CC(=O)N1CCC[C@@H](n2nc(-c3ccc(Oc4ccccc4)cc3)c3c(N)ncnc32)C1 [ibrutinib]
How it was run: (§1)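 Thermal stability, expressed as log-two fold change relative to solvent controls, is given from duplicates. Crude K562 extract in PBS pH 7.4 with 1 mM MgCl2, at 1 mg/mL protein, was treated with 10 μM compound for 30 min and heated in aliquots for 3 min across 48°C-58°C. After pooling, adjustment to 0.5% NP-40 at 4°C and centrifugation at 21,000xg for 90 min, supernatant protein was measured by TMTpro 16plex LC-MS/MS with channel sums equalised.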

[1] = compound: CC(=O)c1cnc2ccc(-c3cc(Cl)c(O)c(Cl)c3)nc2c1N[C@H]1CC[C@H](CN(C)C)CC1
How it was run: as §1

ralimetinib = compound: CC(C)(C)Cn1c(N)nc2ccc(-c3[nH]c(C(C)(C)C)nc3-c3ccc(F)cc3)nc21 [ralimetinib]
How it was run: as §1

[2] = compound: CC(C)(O)CC(=O)NCCn1ccc2ncnc(Nc3ccc(Oc4cccc(C(F)(F)F)c4)c(Cl)c3)c21
How it was run: as §1

[3] = compound: CC(C)C1=C2N=C(C=C(N2N=C1)NCC3=CC=CC=C3)NCCCCCCN
How it was run: as §1

[4] = compound: CC1=C(C(CC(=O)N1)C2=CC=C(C=C2)C(F)(F)F)C(=O)NC3=C(C=C4C(=C3)C=NN4)F
How it was run: as §1

[5] = compound: CC1=C(C2=C(C=C1)C(=O)C3=CC=CC=C3N2CCCN)C
How it was run: as §1

[6] = compound: CC1=C(C=C(C=C1)NC(=O)C2=CC(=CC=C2)C(C)(C)C#N)NC3=CC4=C(C=C3)N=CN(C4=O)C
How it was run: as §1

[7] = compound: CC1=C(C=C(C=C1)NC(=O)C2=CC(=CC=C2)N(C)C)NC(=O)C3=CC=C(C=C3)O
How it was run: as §1

[8] = compound: CC1=CC=C(C=C1)SC2=C3C=C(SC3=CN=C2)C(=O)N
How it was run: as §1

Sequence of UniProt P53805 (P53805 whole entry, looked up): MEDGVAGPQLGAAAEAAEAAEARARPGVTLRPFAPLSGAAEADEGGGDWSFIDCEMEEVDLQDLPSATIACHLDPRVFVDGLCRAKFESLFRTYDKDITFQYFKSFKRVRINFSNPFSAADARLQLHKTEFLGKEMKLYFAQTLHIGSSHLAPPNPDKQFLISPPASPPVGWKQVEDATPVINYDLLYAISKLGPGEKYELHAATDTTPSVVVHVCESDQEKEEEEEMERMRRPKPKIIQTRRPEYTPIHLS
Sequence of UniProt Q8IZV5 (Q8IZV5 whole entry, looked up): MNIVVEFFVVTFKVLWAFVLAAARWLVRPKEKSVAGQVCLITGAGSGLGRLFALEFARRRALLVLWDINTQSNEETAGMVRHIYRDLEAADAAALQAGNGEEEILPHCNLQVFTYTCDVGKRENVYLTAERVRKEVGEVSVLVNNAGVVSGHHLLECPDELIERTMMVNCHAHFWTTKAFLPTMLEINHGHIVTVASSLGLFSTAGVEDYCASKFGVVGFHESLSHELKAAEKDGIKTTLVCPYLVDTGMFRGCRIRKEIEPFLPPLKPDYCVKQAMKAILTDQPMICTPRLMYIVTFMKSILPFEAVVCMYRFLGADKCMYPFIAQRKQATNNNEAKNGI
Sequence of UniProt Q96EE3 (Q96EE3 whole entry, looked up): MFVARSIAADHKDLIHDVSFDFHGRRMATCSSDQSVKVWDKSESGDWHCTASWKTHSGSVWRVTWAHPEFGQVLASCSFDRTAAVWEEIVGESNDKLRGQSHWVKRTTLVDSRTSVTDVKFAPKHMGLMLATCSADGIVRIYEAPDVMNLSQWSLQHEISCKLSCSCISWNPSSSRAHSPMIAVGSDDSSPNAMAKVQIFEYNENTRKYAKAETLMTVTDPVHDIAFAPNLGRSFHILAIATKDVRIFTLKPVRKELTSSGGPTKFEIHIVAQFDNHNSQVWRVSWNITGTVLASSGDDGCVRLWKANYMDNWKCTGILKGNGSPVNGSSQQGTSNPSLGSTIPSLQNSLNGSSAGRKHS
Sequence of UniProt Q92878 (Q92878 whole entry, looked up): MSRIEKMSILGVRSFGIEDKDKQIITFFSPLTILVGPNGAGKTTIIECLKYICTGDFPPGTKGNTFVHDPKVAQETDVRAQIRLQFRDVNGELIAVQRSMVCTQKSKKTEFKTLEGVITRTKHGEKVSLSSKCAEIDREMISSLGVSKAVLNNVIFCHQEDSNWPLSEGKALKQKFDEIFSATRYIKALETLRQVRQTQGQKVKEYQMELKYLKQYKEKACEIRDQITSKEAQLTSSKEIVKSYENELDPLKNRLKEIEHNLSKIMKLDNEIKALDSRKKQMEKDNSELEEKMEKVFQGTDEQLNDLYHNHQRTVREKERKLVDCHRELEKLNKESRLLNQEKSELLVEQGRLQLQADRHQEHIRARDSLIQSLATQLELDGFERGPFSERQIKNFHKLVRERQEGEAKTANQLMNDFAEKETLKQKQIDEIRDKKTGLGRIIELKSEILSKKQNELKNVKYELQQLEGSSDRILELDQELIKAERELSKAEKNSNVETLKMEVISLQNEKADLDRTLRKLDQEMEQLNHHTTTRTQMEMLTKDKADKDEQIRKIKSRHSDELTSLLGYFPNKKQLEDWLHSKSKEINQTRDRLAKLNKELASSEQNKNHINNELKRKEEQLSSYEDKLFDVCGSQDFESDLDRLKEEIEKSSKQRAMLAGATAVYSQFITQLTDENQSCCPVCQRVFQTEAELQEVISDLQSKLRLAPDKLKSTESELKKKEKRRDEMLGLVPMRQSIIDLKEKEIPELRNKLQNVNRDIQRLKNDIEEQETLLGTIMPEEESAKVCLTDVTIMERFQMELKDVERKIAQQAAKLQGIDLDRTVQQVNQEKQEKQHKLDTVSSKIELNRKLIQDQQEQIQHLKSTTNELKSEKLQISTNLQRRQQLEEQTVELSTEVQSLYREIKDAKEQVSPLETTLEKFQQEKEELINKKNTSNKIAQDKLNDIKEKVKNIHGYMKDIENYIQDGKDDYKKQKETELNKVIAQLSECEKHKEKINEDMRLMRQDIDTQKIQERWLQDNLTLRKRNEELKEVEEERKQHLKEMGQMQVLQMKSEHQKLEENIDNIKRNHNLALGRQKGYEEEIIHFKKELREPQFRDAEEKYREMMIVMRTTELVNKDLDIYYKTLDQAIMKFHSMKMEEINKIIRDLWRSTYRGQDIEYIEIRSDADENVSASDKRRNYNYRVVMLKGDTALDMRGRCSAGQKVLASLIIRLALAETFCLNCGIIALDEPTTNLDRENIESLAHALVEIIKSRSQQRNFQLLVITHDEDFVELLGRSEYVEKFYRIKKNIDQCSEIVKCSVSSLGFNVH
Sequence of UniProt P60059 (P60059 whole entry, looked up): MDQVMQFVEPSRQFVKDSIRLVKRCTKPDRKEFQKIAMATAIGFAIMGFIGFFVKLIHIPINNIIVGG
Sequence of UniProt P35250 (P35250 whole entry, looked up): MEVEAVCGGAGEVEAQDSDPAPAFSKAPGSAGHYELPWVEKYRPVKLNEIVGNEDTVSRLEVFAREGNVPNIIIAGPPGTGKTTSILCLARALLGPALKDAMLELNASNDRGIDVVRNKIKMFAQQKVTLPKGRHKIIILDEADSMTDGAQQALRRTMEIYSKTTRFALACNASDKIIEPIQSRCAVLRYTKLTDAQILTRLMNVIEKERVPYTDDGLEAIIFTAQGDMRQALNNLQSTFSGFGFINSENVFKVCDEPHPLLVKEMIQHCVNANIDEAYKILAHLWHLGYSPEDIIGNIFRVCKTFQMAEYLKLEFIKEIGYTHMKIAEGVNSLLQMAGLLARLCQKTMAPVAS
Sequence of UniProt Q9Y3T6 (Q9Y3T6 whole entry, looked up, one chain of several): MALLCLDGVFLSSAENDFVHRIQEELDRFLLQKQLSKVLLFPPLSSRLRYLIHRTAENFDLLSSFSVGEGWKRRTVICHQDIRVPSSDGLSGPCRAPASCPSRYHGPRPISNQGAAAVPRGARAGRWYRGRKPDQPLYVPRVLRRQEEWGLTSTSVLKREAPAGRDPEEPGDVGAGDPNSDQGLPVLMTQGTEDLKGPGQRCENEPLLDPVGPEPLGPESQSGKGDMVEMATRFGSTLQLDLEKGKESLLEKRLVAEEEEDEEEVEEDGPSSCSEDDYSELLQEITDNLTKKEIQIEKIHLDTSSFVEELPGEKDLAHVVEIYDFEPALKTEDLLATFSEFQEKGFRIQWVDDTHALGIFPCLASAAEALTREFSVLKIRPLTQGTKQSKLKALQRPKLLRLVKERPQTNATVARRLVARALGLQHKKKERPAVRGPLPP
Sequence of UniProt Q8TBN0 (Q8TBN0 whole entry, looked up): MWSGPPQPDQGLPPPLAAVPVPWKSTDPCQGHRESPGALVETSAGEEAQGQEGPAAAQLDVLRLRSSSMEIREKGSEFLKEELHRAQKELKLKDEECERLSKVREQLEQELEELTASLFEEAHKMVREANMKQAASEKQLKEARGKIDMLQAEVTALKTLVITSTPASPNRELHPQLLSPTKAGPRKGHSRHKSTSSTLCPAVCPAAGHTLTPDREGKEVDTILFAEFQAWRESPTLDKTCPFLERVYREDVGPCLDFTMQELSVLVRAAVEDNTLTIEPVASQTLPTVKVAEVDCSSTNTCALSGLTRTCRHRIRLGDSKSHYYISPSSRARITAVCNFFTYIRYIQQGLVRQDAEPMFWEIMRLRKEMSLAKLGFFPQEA
Sequence of UniProt P54136 (P54136 whole entry, looked up): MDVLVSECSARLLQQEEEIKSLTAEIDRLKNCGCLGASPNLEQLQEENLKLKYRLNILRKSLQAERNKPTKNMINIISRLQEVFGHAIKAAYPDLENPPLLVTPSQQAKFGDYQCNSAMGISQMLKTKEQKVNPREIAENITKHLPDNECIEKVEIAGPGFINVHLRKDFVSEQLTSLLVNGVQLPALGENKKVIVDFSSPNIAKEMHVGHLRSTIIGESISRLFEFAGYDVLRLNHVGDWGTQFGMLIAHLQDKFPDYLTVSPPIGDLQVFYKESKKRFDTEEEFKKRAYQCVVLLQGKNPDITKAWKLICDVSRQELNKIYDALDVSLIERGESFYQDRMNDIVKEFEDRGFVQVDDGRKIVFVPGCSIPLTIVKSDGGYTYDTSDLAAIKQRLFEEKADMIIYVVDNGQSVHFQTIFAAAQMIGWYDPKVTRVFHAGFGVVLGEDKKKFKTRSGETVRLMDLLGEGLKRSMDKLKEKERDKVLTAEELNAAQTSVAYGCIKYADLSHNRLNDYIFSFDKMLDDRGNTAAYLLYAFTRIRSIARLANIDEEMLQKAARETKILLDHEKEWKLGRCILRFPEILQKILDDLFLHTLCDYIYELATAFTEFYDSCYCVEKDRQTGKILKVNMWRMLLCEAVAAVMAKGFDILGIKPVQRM
Sequence of UniProt Q13530 (Q13530 whole entry, looked up): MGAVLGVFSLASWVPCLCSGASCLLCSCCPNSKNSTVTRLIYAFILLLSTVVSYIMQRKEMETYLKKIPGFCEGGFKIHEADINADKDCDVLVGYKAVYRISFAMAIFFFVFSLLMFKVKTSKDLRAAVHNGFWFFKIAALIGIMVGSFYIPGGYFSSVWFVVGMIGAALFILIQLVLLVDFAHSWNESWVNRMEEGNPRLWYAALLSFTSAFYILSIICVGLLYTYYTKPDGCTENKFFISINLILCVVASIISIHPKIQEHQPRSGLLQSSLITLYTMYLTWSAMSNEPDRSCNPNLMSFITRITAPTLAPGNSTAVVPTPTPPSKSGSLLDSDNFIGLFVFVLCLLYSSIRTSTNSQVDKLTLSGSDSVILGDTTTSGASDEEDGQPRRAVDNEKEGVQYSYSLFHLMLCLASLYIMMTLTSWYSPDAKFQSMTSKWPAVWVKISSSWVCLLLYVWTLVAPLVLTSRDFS
Sequence of UniProt Q7L523 (Q7L523 whole entry, looked up): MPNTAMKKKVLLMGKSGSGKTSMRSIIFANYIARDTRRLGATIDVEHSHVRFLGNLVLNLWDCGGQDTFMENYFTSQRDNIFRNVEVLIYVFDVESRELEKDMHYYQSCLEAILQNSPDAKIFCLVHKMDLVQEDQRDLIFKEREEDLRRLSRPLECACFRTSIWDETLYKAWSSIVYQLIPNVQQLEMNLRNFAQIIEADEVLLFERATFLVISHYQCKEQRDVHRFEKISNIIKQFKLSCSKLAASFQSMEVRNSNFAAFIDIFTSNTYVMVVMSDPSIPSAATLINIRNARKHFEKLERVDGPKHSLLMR

| Target | log2 fold change (ibrutinib) | log2 fold change [1] | log2 fold change (ralimetinib) | log2 fold change [2] | log2 fold change [3] | log2 fold change [4] | log2 fold change [5] | log2 fold change [6] | log2 fold change [7] | log2 fold change [8] |
| --- | --- | --- | --- | --- | --- | --- | --- | --- | --- | --- |
| RALGAPA1 isoform 6 (UniProt Q6GYQ0) | 0.047 | -0.06 | 0.01 | 0.002 | -0.01 | -0.039 | 0.02 | -0.007 | 0.038 | -0.081 |
| RAB3IL1 (UniProt Q8TBN0) | 0.03 | -0.035 | 0.021 | -0.022 | 0.004 | 0.116 | -0.006 | 0.02 | -0.024 | 0.003 |
| RAP1B (UniProt P61224) | -0.024 | -0.005 | 0.051 | -0.03 | -0.014 | -0.01 | 0.004 | 0.008 | -0.017 | -0.008 |
| RPS18 (UniProt P62269) | -0.016 | 0.01 | -0.006 | -0.02 | 0.008 | -0.037 | -0.1 | 0 | -0.006 | -0.012 |
| RFC2 (UniProt P35250) | 0.009 | 0.018 | 0.036 | 0.044 | -0.002 | -0.001 | 0.011 | 0.008 | 0.048 | -0.001 |
| RRAGA (UniProt Q7L523) | -0.114 | 0.008 | -0.112 | -0.524 | 0.006 | 0.005 | -0.089 | 0.079 | 0.343 | -0.113 |
| SEC61G (UniProt P60059) | 0.037 | 0 | -0.019 | -0.229 | -0.052 | -0.081 | -0.053 | 0.071 | 0.004 | 0.052 |
| RBM42 (UniProt Q9BTD8) | 0.071 | 0.02 | -0.011 | -0.007 | 0.081 | 0.025 | 0.04 | -0.028 | -0.005 | 0.069 |
| SERINC3 (UniProt Q13530) | 0.06 | -0.082 | 0.01 | -0.003 | -0.016 | -0.012 | -0.055 | 0.049 | -0.042 | -0.011 |
| R3HCC1 (UniProt Q9Y3T6) | 0.02 | 0.058 | 0.016 | -0.028 | -0.045 | 0.022 | -0.061 | 0.017 | -0.001 | 0.025 |
| RBBP7 (UniProt Q16576) | 0.062 | 0.018 | 0.018 | 0 | -0.042 | -0.003 | 0.014 | -0.114 | 0.002 | -0.03 |
| SAMD4A (UniProt Q9UPU9) | -0.014 | 0.052 | 0.395 | 0.097 | 0.094 | – | -0.008 | 0.025 | 0.196 | 0.088 |
| RIOK2 (UniProt Q9BVS4) | -0.012 | 0.512 (active) | 0.026 | -0.014 | -0.021 | -0.018 | -0.011 | -0.016 | 0.013 | 0.052 |
| RIOK3 (UniProt O14730) | -0.021 | -0.013 | 0.055 | 0 | 0.054 | -0.011 | -0.023 | 0.001 | 0.011 | -0.093 |
| RNASEL (UniProt Q05823) | -0.072 | -0.033 | 0.037 | -0.034 | 0 | -0.023 | 0.001 | 0.01 | 0.013 | 0.027 |
| RXRB isoform 3 (UniProt P28702) | 0.047 | -0.037 | – | – | 0.106 | 0.026 | -0.005 | 0.011 | – | -0.109 |

| Target | log2 fold change (ibrutinib) | log2 fold change [1] | log2 fold change (ralimetinib) | log2 fold change [2] | log2 fold change [3] | log2 fold change [4] | log2 fold change [5] | log2 fold change [6] | log2 fold change [7] | log2 fold change [8] |
| --- | --- | --- | --- | --- | --- | --- | --- | --- | --- | --- |
| RAP1B (UniProt F5GZG1) | 0.01 | -0.021 | – | – | 0.061 | 0.036 | 0.019 | -0.124 | – | 0.117 |
| SCAF1 (UniProt Q9H7N4) | 0.219 | -0.054 | -0.025 | 0.171 | 0.042 | 0.065 | -0.06 | 0.056 | 0.056 | 0.002 |
| RCAN1 (UniProt P53805) | -0.019 | 0.003 | -0.004 | 0.012 | 0.002 | 0.026 | -0.027 | 0.085 | -0.02 | 0.02 |
| RBM8A (UniProt Q9Y5S9) | -0.001 | -0.016 | -0.011 | 0.057 | -0.038 | -0.004 | 0.066 | -0.101 | 0.035 | 0.027 |
| RPL27 (UniProt P61353) | 0.037 | -0.014 | -0.025 | -0.018 | -0.01 | -0.067 | -0.051 | 0 | -0.01 | 0.014 |
| RAD50 isoform 2 (UniProt Q92878) | 0.002 | -0.01 | 0.01 | 0.018 | 0 | -0.001 | 0.03 | 0 | 0.017 | -0.006 |
| RETSAT (UniProt Q6NUM9) | -0.091 | 0.073 | -0.057 | -0.134 | 0.07 | – | -0.113 | 0.226 | -0.015 | -0.24 |
| RARS (UniProt P54136) | -0.001 | -0.003 | 0.062 | 0.048 | 0.033 | -0.019 | 0.015 | -0.003 | 0.06 | 0.033 |
| RAD54L (UniProt Q92698) | -0.081 | 0.035 | -0.062 | -0.224 | 0.085 | 0 | 0.039 | – | 0.054 | 0.059 |
| RCC1 isoform 2 (UniProt P18754) | -0.008 | 0.012 | 0.041 | 0.019 | 0.015 | -0.048 | -0.037 | -0.01 | 0.036 | 0.01 |
| RNF17 (UniProt Q9BXT8) | -0.098 | 0.035 | -0.044 | -0.254 | -0.023 | – | 0.077 | -0.196 | -0.044 | -0.068 |
| SEH1L isoform 1 (UniProt Q96EE3) | 0.013 | -0.024 | -0.011 | -0.008 | 0.005 | -0.021 | -0.014 | 0.015 | 0.017 | -0.014 |
| RTTN (UniProt Q86VV8) | 0.095 | 0.155 | 0.145 | -0.137 | 0.379 | -0.053 | 0.015 | – | -0.004 | 0.112 |
| REEP6 (UniProt Q96HR9) | -0.026 | -0.026 | 0.018 | -0.029 | -0.067 | -0.006 | -0.066 | 0.084 | 0.055 | 0.038 |
| RDH10 (UniProt Q8IZV5) | 0.016 | -0.015 | 0.04 | -0.013 | 0.03 | -0.007 | -0.033 | -0.045 | -0.034 | -0.016 |
